# Laboratory results published in PubChem BioAssay AID624388 (National Center for Advancing Translational Sciences (NCATS), 2012).
# Active and inactive are the calls of the source. The call rests on the fitted dose curve; in most records, active means well fitted curve in the direction sought with a large enough effect; inactive means no such curve, though single readings can be large or run the other way.
# Target: Pyruvate kinase PKLR (Homo sapiens) (UniProt P30613)
# Experiment: qHTS for Activators of Human Muscle Isoform 2 Pyruvate Kinase (PK): Extended Characterization using Reticulocyte PK Probe 2
# Details: purified hPK-R, ATP production, Kinase-Glo luminescence; series mostly up to 58 µM
# Source text: Human pyruvate kinase reticulocyte (hPK-R) enzyme was supplied as a highly purified (>95% pure) preparation from Structural Genomics Consortium in Toronto (Ontario, Canada) and assayed for its ability to generate ATP from ADP using phosphoenolpyruvate (PEP) as a substrate. ATP generation was detected in a coupled reaction by luciferase-mediated luminescence, an ATP-dependent process. Pyruvate kinase substrates, PEP and ADP, were present in the assay at Km and approximately 10-fold below Km respectively. The enzyme was assayed at an intermediate level of activity to screen for both inhibitors and activators. NIH Chemical Genomics Center [NCGC] NIH Molecular Libraries Probe Centers Network [MLPCN] MLPCN Grant: MH085679 Assay Submitter (PI): Matthew G. Vander Heiden, Harvard Medical School
# Three uL of substrate mix (at r.t.) in assay buffer (50 mM Imidazole pH7.2, 50 mM KCl, 7 mM MgCl2, 0.01% Tween 20, 0.05% BSA) was dispensed into white solid bottom 1,536 well microtiter plates so that the final concentrations of substrates in the assay were 0.1 mM ADP and 0.5 mM PEP. 23 nL of compound were delivered by a pin tool and 1 uL of enzyme mix (final concentration of 0.1 nM) in assay buffer (4 degree Celsius) was added. Plates were incubated at room temperature for 1 hour. Two uL of detection mix (Kinase-Glo, Promega; at 4 degree Celsius protected from light) was added and luminescence read by a ViewLux (Perkin Elmer) at 1 second exposure/plate. Data were normalized to the uninhibited (row 31). Additionally, a no enzyme and 5-fold enzyme control was dispensed in row 32, split equally between the two conditions.
# Sequence of Pyruvate kinase PKLR (Homo sapiens) (P30613 whole entry, looked up, canonical isoform): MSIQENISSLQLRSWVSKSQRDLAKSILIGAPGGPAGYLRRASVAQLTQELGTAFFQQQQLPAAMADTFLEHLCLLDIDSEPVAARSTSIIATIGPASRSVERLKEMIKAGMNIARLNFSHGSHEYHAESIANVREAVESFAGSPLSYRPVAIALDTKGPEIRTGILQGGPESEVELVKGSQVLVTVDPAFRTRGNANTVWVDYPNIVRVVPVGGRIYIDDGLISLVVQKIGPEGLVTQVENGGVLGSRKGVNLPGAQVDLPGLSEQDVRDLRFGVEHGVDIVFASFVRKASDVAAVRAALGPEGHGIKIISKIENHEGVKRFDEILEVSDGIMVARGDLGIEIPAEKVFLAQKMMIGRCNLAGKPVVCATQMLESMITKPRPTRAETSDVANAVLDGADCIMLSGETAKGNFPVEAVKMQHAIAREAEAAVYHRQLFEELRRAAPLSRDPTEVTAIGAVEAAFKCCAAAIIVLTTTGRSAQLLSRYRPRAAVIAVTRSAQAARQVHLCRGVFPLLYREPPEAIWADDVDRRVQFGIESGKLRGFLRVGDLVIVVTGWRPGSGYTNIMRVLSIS
row,Compound,outcome
1,COc1cccc(Cn2ncc3c4sc(S(C)=O)cc4n(C)c3c2=O)c1 (centres undefined),inactive
2,Cc1ccc(NS(=O)(=O)c2ccc3c(c2)CCC(=O)N3)cc1C,inactive
3,O=S(=O)(c1ccc2c(c1)OCCO2)N1CCN(S(=O)(=O)c2c(F)cccc2F)CC1,inactive
4,Nc1cccc(S(=O)(=O)N2CCCN(S(=O)(=O)c3ccc4c(c3)OCCO4)CC2)c1,inactive
